Measurements from PubChem BioAssay AID1159580 (chemical genetic matrix, 2015).
In all, about 5,500 compounds went through this assay and about 2,000 (36%) were called active. About 18% were inconclusive and are not listed. The list shows a part of the results. A number with no mark means an inactive call. Cut-off read from the data, not from the text of the source: active = normalized growth mostly below about 0.91 (no sharp cut-off); inconclusive = no clear call, values can overlap the other calls; inactive = mostly above about 0.92.

Assay: chemical genetic growth profiling, strain panel (AID 1159580);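 note: tested at 20 µM; growth read once vehicle control cultures reached saturation at 30 °C; 1 = growth at the plate median or of vehicle wells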
Details: growth OD

COc1ccc2c(c1)O[C@@H]1COc3cc(OC)c(OC)cc3[C@@H]1C2=O
normalized growth (S. cerevisiae deletion strains, locus YJR043C, strain POL32, stronger effect = lower value): 0.719 (active)
normalized growth (S. cerevisiae deletion strains, locus YJR066W, strain TOR1, stronger effect = lower value): 0.92
normalized growth (S. cerevisiae deletion strains, locus YJR075W, strain HOC1, stronger effect = lower value): 0.776 (active)
normalized growth (S. cerevisiae deletion strains, locus YKL009W, strain mrt4, stronger effect = lower value): 1.01
normalized growth (S. cerevisiae deletion strains, locus YKL068W, stronger effect = lower value): 0.984
normalized growth (S. cerevisiae deletion strains, locus YKL085W, strain MDH1 (second series), stronger effect = lower value): 0.984
normalized growth (S. cerevisiae deletion strains, locus YKL085W, strain MDH1, stronger effect = lower value): 0.984
normalized growth (S. cerevisiae deletion strains, locus YKL160W, strain elf1, stronger effect = lower value): 0.428 (active)
normalized growth (S. cerevisiae deletion strains, locus YKR001C, strain vps1, stronger effect = lower value): 0.912
normalized growth (S. cerevisiae deletion strains, locus YKR026C, strain gcn3, stronger effect = lower value): 0.992
normalized growth (S. cerevisiae deletion strains, locus YKR091W, strain srl3, stronger effect = lower value): 0.988
normalized growth (S. cerevisiae deletion strains, locus YLL001W, strain dnm1, stronger effect = lower value): 0.794 (active)
normalized growth (S. cerevisiae deletion strains, locus YLL026W, stronger effect = lower value): 0.557 (active)
normalized growth (S. cerevisiae deletion strains, locus YLL041C, strain sdh2, stronger effect = lower value): 0.674 (active)
normalized growth (S. cerevisiae deletion strains, locus YLR027C, strain aat2, stronger effect = lower value): 0.445 (active)
normalized growth (S. cerevisiae deletion strains, locus YLR039C, strain RIC1, stronger effect = lower value): 0.914
normalized growth (S. cerevisiae deletion strains, locus YLR058C, strain SHM2, stronger effect = lower value): 0.9
normalized growth (S. cerevisiae deletion strains, locus YLR102C, strain apc9, stronger effect = lower value): 0.696 (active)
normalized growth (S. cerevisiae deletion strains, locus YLR113W, strain HOG1, stronger effect = lower value): 0.983
normalized growth (S. cerevisiae deletion strains, locus YLR221C, strain rsa3, stronger effect = lower value): 0.377 (active)
normalized growth (S. cerevisiae deletion strains, locus YLR258W, strain gsy2, stronger effect = lower value): 0.705 (active)
normalized growth (S. cerevisiae deletion strains, locus YLR262C, strain YPT6 (second series), stronger effect = lower value): 0.994
normalized growth (S. cerevisiae deletion strains, locus YLR262C, strain YPT6, stronger effect = lower value): 0.928
normalized growth (S. cerevisiae deletion strains, locus YLR268W, strain sec22, stronger effect = lower value): 0.739 (active)
normalized growth (S. cerevisiae deletion strains, locus YLR320W, strain mms22, stronger effect = lower value): 0.228 (active)
normalized growth (S. cerevisiae deletion strains, locus YLR342W, strain FKS1, stronger effect = lower value): 0.665 (active)
normalized growth (S. cerevisiae deletion strains, locus YLR357W, strain rsc2, stronger effect = lower value): 0.932
normalized growth (S. cerevisiae deletion strains, locus YLR370C, strain arc18, stronger effect = lower value): 0.984
normalized growth (S. cerevisiae deletion strains, locus YLR371W, strain rom2, stronger effect = lower value): 0.854 (active)
normalized growth (S. cerevisiae deletion strains, locus YLR384C, strain iki3, stronger effect = lower value): 1.01
normalized growth (S. cerevisiae deletion strains, locus YLR418C, strain cdc73, stronger effect = lower value): 0.546 (active)
normalized growth (S. cerevisiae deletion strains, locus YML016C, strain PPZ1, stronger effect = lower value): 0.84 (active)
normalized growth (S. cerevisiae deletion strains, locus YML032C, strain rad52, stronger effect = lower value): 0.521 (active)
normalized growth (S. cerevisiae deletion strains, locus YML120C, strain ndi1, stronger effect = lower value): 0.59 (active)
normalized growth (S. cerevisiae deletion strains, locus YML124C, strain tub3, stronger effect = lower value): 0.874 (active)
normalized growth (S. cerevisiae deletion strains, locus YMR058W, strain fet3, stronger effect = lower value): 0.537 (active)
normalized growth (S. cerevisiae deletion strains, locus YMR078C, strain ctf18, stronger effect = lower value): 0.373 (active)
normalized growth (S. cerevisiae deletion strains, locus YMR125W, strain sto1, stronger effect = lower value): 0.612 (active)
normalized growth (S. cerevisiae deletion strains, locus YMR129W, stronger effect = lower value): 0.908 (active)
normalized growth (S. cerevisiae deletion strains, locus YMR205C, strain PFK2, stronger effect = lower value): 0.23 (active)
normalized growth (S. cerevisiae deletion strains, locus YMR223W, strain ubp8, stronger effect = lower value): 0.78 (active)
normalized growth (S. cerevisiae deletion strains, locus YMR231W, strain pep5, stronger effect = lower value): 0.991
normalized growth (S. cerevisiae deletion strains, locus YMR263W, strain SAP30, stronger effect = lower value): 0.922
normalized growth (S. cerevisiae deletion strains, locus YMR307W, strain GAS1, stronger effect = lower value): 0.909
normalized growth (S. cerevisiae deletion strains, locus YNL067W, strain RPL9B, stronger effect = lower value): 0.858 (active)
normalized growth (S. cerevisiae deletion strains, locus YNL071W, strain lat1, stronger effect = lower value): 0.246 (active)
normalized growth (S. cerevisiae deletion strains, locus YNL153C, strain GIM3, stronger effect = lower value): 0.597 (active)
normalized growth (S. cerevisiae deletion strains, locus YNL183C, strain NPR1, stronger effect = lower value): 0.927
normalized growth (S. cerevisiae deletion strains, locus YNL209W, strain ssb2, stronger effect = lower value): 1.01
normalized growth (S. cerevisiae deletion strains, locus YNL233W, strain BNI4, stronger effect = lower value): 0.427 (active)
normalized growth (S. cerevisiae deletion strains, locus YNL248C, strain rpa49, stronger effect = lower value): 0.814 (active)
normalized growth (S. cerevisiae deletion strains, locus YNL250W, strain rad50, stronger effect = lower value): 0.936
normalized growth (S. cerevisiae deletion strains, locus YNL271C, strain bni1, stronger effect = lower value): 0.963
normalized growth (S. cerevisiae deletion strains, locus YNL298W, strain CLA4, stronger effect = lower value): 0.97
normalized growth (S. cerevisiae deletion strains, locus YNL307C, strain MCK1, stronger effect = lower value): 0.183 (active)
normalized growth (S. cerevisiae deletion strains, locus YNL322C, strain KRE1 (second series), stronger effect = lower value): 0.761 (active)
normalized growth (S. cerevisiae deletion strains, locus YNR049C, strain mso1, stronger effect = lower value): 0.951
normalized growth (S. cerevisiae deletion strains, locus YNR052C, strain pop2, stronger effect = lower value): 0.948
normalized growth (S. cerevisiae deletion strains, locus YOL012C, strain htz1): 0.241
normalized growth (S. cerevisiae deletion strains, locus YOL147C, strain pex11, stronger effect = lower value): 0.25 (active)
normalized growth (S. cerevisiae deletion strains, locus YOR001W, strain rrp6, stronger effect = lower value): 0.689 (active)
normalized growth (S. cerevisiae deletion strains, locus YOR061W, strain CKA2, stronger effect = lower value): 0.967
normalized growth (S. cerevisiae deletion strains, locus YOR069W, strain VPS5, stronger effect = lower value): 0.905 (active)
normalized growth (S. cerevisiae deletion strains, locus YOR070C, strain gyp1, stronger effect = lower value): 0.528 (active)
normalized growth (S. cerevisiae deletion strains, locus YOR080W, strain dia2, stronger effect = lower value): 0.839 (active)
normalized growth (S. cerevisiae deletion strains, locus YOR083W, strain WHI5, stronger effect = lower value): 0.916
normalized growth (S. cerevisiae deletion strains, locus YOR106W, strain vam3, stronger effect = lower value): 0.871
normalized growth (S. cerevisiae deletion strains, locus YOR136W, strain idh2, stronger effect = lower value): 0.767 (active)
normalized growth (S. cerevisiae deletion strains, locus YOR144C, strain elg1, stronger effect = lower value): 0.573 (active)
normalized growth (S. cerevisiae deletion strains, locus YOR184W, strain ser1, stronger effect = lower value): 0.896
normalized growth (S. cerevisiae deletion strains, locus YOR231W, strain MKK1, stronger effect = lower value): 0.977
normalized growth (S. cerevisiae deletion strains, locus YOR265W, strain rbl2, stronger effect = lower value): 0.797 (active)
normalized growth (S. cerevisiae deletion strains, locus YOR270C, strain vph1, stronger effect = lower value): 0.593 (active)
normalized growth (S. cerevisiae deletion strains, locus YOR290C, strain snf2, stronger effect = lower value): 0.315 (active)
normalized growth (S. cerevisiae deletion strains, locus YOR316C, strain cot1, stronger effect = lower value): 0.771 (active)
normalized growth (S. cerevisiae deletion strains, locus YPL051W, strain arl3, stronger effect = lower value): 0.803 (active)
normalized growth (S. cerevisiae deletion strains, locus YPL055C, strain LGE1, stronger effect = lower value): 0.775
normalized growth (S. cerevisiae deletion strains, locus YPL078C, strain atp4, stronger effect = lower value): 0.635 (active)
normalized growth (S. cerevisiae deletion strains, locus YPL106C, strain sse1, stronger effect = lower value): 1.04
normalized growth (S. cerevisiae deletion strains, locus YPL240C, strain hsp82, stronger effect = lower value): 0.714 (active)
normalized growth (S. cerevisiae deletion strains, locus YPL256C, strain CLN2, stronger effect = lower value): 1.01
normalized growth (S. cerevisiae deletion strains, locus YPR119W, strain clb2, stronger effect = lower value): 0.731 (active)
normalized growth (S. cerevisiae deletion strains, locus YPR141C, strain kar3, stronger effect = lower value): 0.959
normalized growth (S. cerevisiae deletion strains, locus YPR163C, strain tif3, stronger effect = lower value): 0.438 (active)
normalized growth (S. cerevisiae deletion strains, locus YPR167C, strain met16, stronger effect = lower value): 0.886 (active)
normalized growth (S. cerevisiae deletion strains, strain wtn01, stronger effect = lower value): 0.686 (active)
normalized growth (S. cerevisiae strains, strain wild type, stronger effect = lower value): 0.753 (active)
